Measurements: the supplement of paper PMC7411054
Where a name gives a salt, the structure may show the parent alone.

Experiments:
Assay in all cases: phenotypically active (imaging signature differs from DMSO and reproducible) at any of 0.3-9 uM (binary (1 = active, 0 = inactive)); higher = active
Details in all cases: treatment time: 24 h
[1] = tested on: A549-ACTB-RAB5A
Outline: (§1)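 Fifteen gene-edited A549, HepG2 and WPMY1 reporter lines (BFP segmentation plus GFP and RFP/FusionRed markers) were treated at 0.3, 1, 3 or 9 µM for 24 h, four wells each, then imaged live. Live-cell features per well were normalised to DMSO control wells. Deviation required ≥3 of 4 wells beyond the 95th percentile of DMSO Euclidean distances, and reproducibility required median replicate Pearson correlation above the 95th percentile of non-replicates. Phenotypic activity needed both criteria.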

[2] = tested on: A549-CANX-COX4
Outline: as §1

[3] = tested on: A549-GM130-SQSTM1
Outline: as §1

[4] = tested on: A549-TP53BP1-CLTA
Outline: as §1

[5] = tested on: A549-TUBA1B-RELA
Outline: as §1

[6] = tested on: HepG2-ACTB-RAB5A
Outline: as §1

[7] = tested on: HepG2-CANX-COX4
Outline: as §1

[8] = tested on: HepG2-GM130-SQSTM1
Outline: as §1

[9] = tested on: HepG2-TP53BP1-CLTA
Outline: as §1

[10] = tested on: HepG2-TUBA1B-RELA
Outline: as §1

[11] = tested on: WPMY1-ACTB-RAB5A
Outline: as §1

[12] = tested on: WPMY1-CANX-COX4
Outline: as §1

[13] = tested on: WPMY1-GM130-SQSTM1
Outline: as §1

[14] = tested on: WPMY1-TP53BP1-CLTA
Outline: as §1

[15] = tested on: WPMY1-TUBA1B-RELA
Outline: as §1

Measured: phenotypically active

CCCCOc1cc(C(=O)OCCN(CC)CC)ccc1N [oxybuprocaine]
inactive: [1] 0 | [2] 0 | [3] 0 | [4] 0 | [5] 0 | [6] 0 | [7] 0 | [8] 0 | [9] 0 | [10] 0 | [11] 0 | [12] 0 | [13] 0 | [14] 0 | [15] 0

CC(C)Cn1c(=O)n(C)c(=O)c2[nH]cnc21
inactive: [1] 0 | [2] 0 | [3] 0 | [4] 0 | [5] 0 | [6] 0 | [7] 0 | [8] 0 | [9] 0 | [10] 0 | [11] 0 | [12] 0 | [13] 0 | [14] 0 | [15] 0

CC(=O)CCCCn1c(=O)c2c(ncn2C)n(C)c1=O [Pentoxifylline]
inactive: [1] 0 | [2] 0 | [3] 0 | [4] 0 | [5] 0 | [6] 0 | [7] 0 | [8] 0 | [9] 0 | [10] 0 | [11] 0 | [12] 0 | [13] 0 | [14] 0 | [15] 0

COc1ccc2c(c1OC)C(=O)O[C@@H]2[C@H]1c2c(cc3c(c2OC)OCO3)CCN1C [Noscapine hydrochloride]
inactive: [1] 0 | [2] 0 | [3] 0 | [4] 0 | [5] 0 | [6] 0 | [7] 0 | [8] 0 | [9] 0 | [10] 0 | [11] 0 | [12] 0 | [13] 0 | [14] 0 | [15] 0

COc1ccc([C@H]2CNC(=O)C2)cc1OC1CCCC1 [(S)-(+)-Rolipram]
inactive: [1] 0 | [2] 0 | [3] 0 | [4] 0 | [5] 0 | [6] 0 | [7] 0 | [8] 0 | [9] 0 | [10] 0 | [11] 0 | [12] 0 | [13] 0 | [14] 0 | [15] 0

O=C(O)c1cc(/N=N/c2ccc(O)c(C(=O)O)c2)ccc1O [olsalazine]
inactive: [1] 0 | [2] 0 | [3] 0 | [4] 0 | [5] 0 | [6] 0 | [7] 0 | [8] 0 | [9] 0 | [10] 0 | [11] 0 | [12] 0 | [13] 0 | [14] 0 | [15] 0

CC(=O)N[C@@H]1[C@@H](O[C@H](C)C(=O)O)[C@H](O)[C@@H](CO)O[C@@H]1O [Muramic acid, N-acetyl]
inactive: [1] 0 | [2] 0 | [3] 0 | [4] 0 | [5] 0 | [6] 0 | [7] 0 | [8] 0 | [9] 0 | [10] 0 | [11] 0 | [12] 0 | [13] 0 | [14] 0 | [15] 0

Cc1c(OCC(F)(F)F)ccnc1CS(=O)c1nc2ccccc2[nH]1 (stereo not given) [lansoprazole]
inactive: [1] 0 | [2] 0 | [3] 0 | [4] 0 | [5] 0 | [6] 0 | [7] 0 | [8] 0 | [9] 0 | [10] 0 | [11] 0 | [12] 0 | [13] 0 | [14] 0 | [15] 0

Cc1[nH]c(=O)c(C#N)cc1-c1ccncc1 [Milrinone]
inactive: [1] 0 | [2] 0 | [3] 0 | [4] 0 | [5] 0 | [6] 0 | [7] 0 | [8] 0 | [9] 0 | [10] 0 | [11] 0 | [12] 0 | [13] 0 | [14] 0 | [15] 0

COc1cc2c(NC3CCN(C)CC3)nc(N3CCCN(C)CC3)nc2cc1OCCCN(C)C
inactive: [1] 0 | [2] 0 | [3] 0 | [4] 0 | [5] 0 | [6] 0 | [7] 0 | [8] 0 | [9] 0 | [10] 0 | [11] 0 | [12] 0 | [13] 0 | [14] 0 | [15] 0

Nc1ncnc2c1ncn2[C@@H]1O[C@H](CO)C[C@H]1O [Cordycepin]
inactive: [1] 0 | [2] 0 | [3] 0 | [4] 0 | [5] 0 | [6] 0 | [7] 0 | [8] 0 | [9] 0 | [10] 0 | [11] 0 | [12] 0 | [13] 0 | [14] 0 | [15] 0

Cn1nnc2c(C(N)=O)ncn2c1=O [temozolomide]
inactive: [1] 0 | [2] 0 | [3] 0 | [4] 0 | [5] 0 | [6] 0 | [7] 0 | [8] 0 | [9] 0 | [10] 0 | [11] 0 | [12] 0 | [13] 0 | [14] 0 | [15] 0

CN(C)c1nc(N(C)C)nc(N(C)C)n1 [altretamine]
inactive: [1] 0 | [2] 0 | [3] 0 | [4] 0 | [5] 0 | [6] 0 | [7] 0 | [8] 0 | [9] 0 | [10] 0 | [11] 0 | [12] 0 | [13] 0 | [14] 0 | [15] 0

NNCCc1ccccc1 [phenelzine]
inactive: [1] 0 | [2] 0 | [3] 0 | [4] 0 | [5] 0 | [6] 0 | [7] 0 | [8] 0 | [9] 0 | [10] 0 | [11] 0 | [12] 0 | [13] 0 | [14] 0 | [15] 0

Nn1nnc2ccccc21
inactive: [1] 0 | [2] 0 | [3] 0 | [4] 0 | [5] 0 | [6] 0 | [7] 0 | [8] 0 | [9] 0 | [10] 0 | [11] 0 | [12] 0 | [13] 0 | [14] 0 | [15] 0

COc1ccccc1OCC(O)COC(N)=O (stereo not given) [methocarbamol]
inactive: [1] 0 | [2] 0 | [3] 0 | [4] 0 | [5] 0 | [6] 0 | [7] 0 | [8] 0 | [9] 0 | [10] 0 | [11] 0 | [12] 0 | [13] 0 | [14] 0 | [15] 0

CC(=O)OCC[N+](C)(C)C [acetylcholine]
inactive: [1] 0 | [2] 0 | [3] 0 | [4] 0 | [5] 0 | [6] 0 | [7] 0 | [8] 0 | [9] 0 | [10] 0 | [11] 0 | [12] 0 | [13] 0 | [14] 0 | [15] 0

CCOc1cc(CC(=O)N[C@@H](CC(C)C)c2ccccc2N2CCCCC2)ccc1C(=O)O [repaglinide]
inactive: [1] 0 | [2] 0 | [3] 0 | [4] 0 | [5] 0 | [6] 0 | [7] 0 | [8] 0 | [9] 0 | [10] 0 | [11] 0 | [12] 0 | [13] 0 | [14] 0 | [15] 0

C[C@H]1[C@H](C)CC[C@]2(C(=O)O[C@@H]3O[C@H](CO[C@@H]4O[C@H](CO)[C@@H](O[C@@H]5O[C@@H](C)[C@H](O)[C@@H](O)[C@H]5O)[C@H](O)[C@H]4O)[C@@H](O)[C@H](O)[C@H]3O)CC[C@]3(C)C(=CC[C@@H]4[C@@]5(C)C[C@@H](O)[C@H](O)[C@@](C)(CO)[C@@H]5CC[C@]43C)[C@H]12 [Asiaticoside]
inactive: [1] 0 | [2] 0 | [3] 0 | [4] 0 | [5] 0 | [6] 0 | [7] 0 | [8] 0 | [9] 0 | [10] 0 | [11] 0 | [12] 0 | [13] 0 | [14] 0 | [15] 0

C[n+]1cccc(C(=O)O)c1 [Trigonelline hydrochloride]
inactive: [1] 0 | [2] 0 | [3] 0 | [4] 0 | [5] 0 | [6] 0 | [7] 0 | [8] 0 | [9] 0 | [10] 0 | [11] 0 | [12] 0 | [13] 0 | [14] 0 | [15] 0

Cc1ccc2ccc(C(Nc3ccccc3)c3ccccc3)c(O)c2n1 (stereo not given)
inactive: [1] 0 | [2] 0 | [3] 0 | [4] 0 | [5] 0 | [6] 0 | [7] 0 | [8] 0 | [9] 0 | [10] 0 | [11] 0 | [12] 0 | [13] 0 | [14] 0 | [15] 0
